Experimental data published in PubChem BioAssay.
The source made the active and inactive calls. No rule for the calls is given here.

Target: Pantothenate synthetase (Mycobacterium tuberculosis (strain ATCC 25618 / H37Rv)) (UniProt P9WIL5)
Assay: Recombinant Mtb pantothenate synthetase (PanC) inhibitors, coupled enzyme, confirmatory (AID 375);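 also: 0% = full reaction with vehicle and 100% = no enzyme background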
Conditions: coupled enzyme assay; at 10 µM, hits give high values

Sequence of Pantothenate synthetase (Mycobacterium tuberculosis (strain ATCC 25618 / H37Rv)) (P9WIL5 whole entry, looked up): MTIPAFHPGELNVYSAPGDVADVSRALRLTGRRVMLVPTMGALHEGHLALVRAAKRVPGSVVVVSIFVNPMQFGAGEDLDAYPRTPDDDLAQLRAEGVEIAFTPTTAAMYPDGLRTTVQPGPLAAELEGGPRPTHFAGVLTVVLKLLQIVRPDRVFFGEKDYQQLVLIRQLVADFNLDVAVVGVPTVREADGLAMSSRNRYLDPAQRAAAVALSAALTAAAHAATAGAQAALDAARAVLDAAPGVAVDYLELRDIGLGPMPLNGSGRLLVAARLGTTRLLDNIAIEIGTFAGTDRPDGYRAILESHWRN

| Compound | inhibition |
| --- | --- |
| O=C(Cn1cnc2c(cnn2-c2ccccc2)c1=O)NCCc1ccccc1 | 0% (inactive) |
| COc1cc(C(=O)N2c3ccccc3CC2C)cc(OC)c1OC (stereo not given) | 0% (inactive) |
| NC(=O)C1CCN(C(=S)c2cccs2)CC1 | 0% (inactive) |
| CCOC(=O)N1CCC(NC(=O)c2ccc3c(c2)sc2nc(-c4cccc(OC)c4)cn23)CC1 | 0% (inactive) |
| CC(=O)c1c(C)[nH]c(C(=O)Nc2c(C)n(C)n(-c3ccccc3)c2=O)c1C | 7% (inactive) |
| COC(=O)c1cn(NC(=O)C2CCCO2)c(=O)c2ccccc12 (stereo not given) | 0% (inactive) |
| CCOc1ccccc1C1N(c2ccc(F)cc2)C(=O)C2CCCN21 (stereo not given) | 2% (inactive) |
| COc1cccc(Oc2cn[nH]c2-c2ccc(O)cc2O)c1 | 0% (inactive) |
| CN(C)c1ccc(/C=C/c2ccncc2)cc1 | 1% (inactive) |
| COc1cc2c(cc1OC)-c1cc(Nc3ccc4c(c3)OCCO4)nc(=O)n1CC2 | 2% (inactive) |
| Cc1ccc(N2CCN(C(=O)c3ccccc3)CC2)c(C)c1 | 1% (inactive) |
| O=C1C2CC=CCC2C(=O)N1c1ccc(Cc2ccncc2)cc1 (stereo not given) | 0% (inactive) |
| O=C(CC(CC(=O)c1ccccc1)C(=O)O)c1ccccc1 | 3% (inactive) |
| CC(C)Cc1nc2oc3c(N4CCN(CCO)CC4)ncnc3c2c2c1CCCC2 | 0% (inactive) |
| CCOC(=O)N1CCC(N(CCCOC)C(=O)Nc2ccc(CC)cc2)CC1 | 0% (inactive) |
| CC(C)COc1ccc(-c2nnn(CC(=O)N3CCCC3)n2)cc1 | 0% (inactive) |
| Fc1ccc(-c2csc3nnc(SCc4cccnc4)n23)cc1 | 0% (inactive) |
| Cc1ccc(C(=O)CSc2nnc(CNc3ccc(C)cc3C)o2)cc1 | 7% (inactive) |
| CC(=O)O[C@H]1C[C@@H]2CC[C@@H]3[C@H](CC[C@@]4(C)[C@H]3C[C@H]([N+]3(C)CCCCC3)[C@@H]4OC(C)=O)[C@@]2(C)C[C@@H]1[N+]1(C)CCCCC1 | 0% (inactive) |
| Cc1ccc(OC(=O)CCC(=O)OCCCC(F)(F)C(F)(F)F)cc1 | 3% (inactive) |

| Compound | inhibition |
| --- | --- |
| O=C(CSc1ccc2nnc(-c3ccccc3)n2n1)N1CCN(c2ccccc2)CC1 | 1% (inactive) |
| CCOc1ccc2cc(C#N)c(SCC(=O)N3CCCC3)nc2c1 | 0% (inactive) |
| O=C(Cn1cc2c(n1)CCCC2)NCCc1ccccc1 | 0% (inactive) |
| COCc1nnc(NC(=O)c2ccc(NC(C)=O)cc2)s1 | 2% (inactive) |
| CCn1c(SCc2cc(=O)[nH]c3ccccc23)nc2c1c(=O)n(C)c(=O)n2C | 5% (inactive) |
| CCNC(=O)N1c2ccc(OCC)cc2C(C)=CC1(C)C | 0% (inactive) |
| COc1ccccc1N1CCN(CC(O)c2ccc3cc[nH]c3c2)CC1 (stereo not given) | 5% (inactive) |
| Cn1c(=O)c2c3c(sc2n2c(SCC(=O)c4ccc(Cl)cc4)nnc12)COC(C)(C)C3 | 0% (inactive) |
| Cc1nnc(N2C(=O)C(O)=C(C(=O)c3ccco3)C2c2ccc(F)cc2)s1 (stereo not given) | 0% (inactive) |
| O=C(/C=C/N1CCOCC1)c1ccc(-c2ccccc2)cc1 | 4% (inactive) |
| COc1ccc(C2(C(=O)N3CCCC3)CCOCC2)cc1OC | 6% (inactive) |
| O=C(O)c1cc(=O)c2c(OCC(O)COc3cccc4oc(C(=O)O)cc(=O)c34)cccc2o1 | 1% (inactive) |
| O=C(Nc1ccc(N2C(=O)C3C4C=CC(C4)C3C2=O)cc1)Nc1nncs1 (stereo not given) | 5% (inactive) |
| O=C(NCc1ccco1)c1cccc(-c2nnc(-c3ccccc3)o2)c1 | 0% (inactive) |
| CCOC(=O)c1ccc(Oc2nc(SC)nc(N(C)C)n2)cc1 | 1% (inactive) |
| CCCN1CCN(CCCNC(=O)Cn2nc(-c3ccc(Cl)cc3)ccc2=O)CC1 | 0% (inactive) |
| Cc1cc(C(F)(F)F)nn1Cc1ccc(C(=O)NCc2ccco2)o1 | 0% (inactive) |
| COc1cc([C@@H]2c3cc4c(cc3[C@H](O)[C@H]3COC(=O)[C@H]23)OCO4)cc(OC)c1OC | 0% (inactive) |
| CCOC(=O)Cc1nnc2c(Nc3ccccc3F)nc3nonc3n12 | 7% (inactive) |
| CCc1[nH]nc2c1C1(CCN(C(=O)OCc3ccccc3)CC1)C(C#N)=C(N)O2 | 0% (inactive) |
